# Laboratory results as given in PubChem BioAssay (EPA / NIEHS).
# Values joined by “and” are separate entries in the source; they are usually repeats but may differ in a detail not shown here. Equal entries are not always repeated. Inconclusive results are not listed. A structure can be active in one record and inactive in another. Active and inactive are the calls of the source. The calls were made as follows, unless noted: active = hit-call score of the fitted dose curve at least 0.9, where 1 is the maximum; inactive = score below 0.9.
# Experiments:
# [1] = BSK_3C_VCAM1: BioMAP Diversity Plus: 3C Assay for Vascular cell adhesion molecule 1 (VCAM1) Biomarker Activity (AID 2282999); conditions: BioMAP 3C HUVEC, VCAM1 ELISA, cytokine-stimulated; actives raise or lower the signal
# Procedure, shortened: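 Human umbilical vein endothelial cells (3C system), biomarker read by ELISA 24 h after dosing; bidirectional fit against DMSO baseline. Cytotoxicity tracked by SRB total-protein staining in parallel cultures at biomarker time.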
# [2] = BSK_4H_Eotaxin3: BioMAP Diversity Plus: 4H Assay for Eotaxin 3 Biomarker Activity (AID 2283000); conditions: primary human endothelial cells (HUVEC); actives raise or lower the signal;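 as to outcome: CCL26 protein level quantified by ELISA in parallel with SRB cytotoxicity check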
# Procedure, shortened: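 Chemicals were added to human umbilical vein endothelium cultures, and Eotaxin-3 was quantified by ELISA at 24 h. Values were derived by bidirectional fitting with DMSO serving as negative control and activity baseline.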
# [3] = target: human Peroxisome Proliferator-activated Receptor alpha (PPARa), PPARA (gene 5465) (UniProt Q07869); assay: ATG_PPARa_TRANS: Attagene TRANS-FACTORIAL HepG2 Assay for human Peroxisome Proliferator-activated Receptor alpha (PPARa) (AID 2283001; active = hit-call score of the fitted dose curve at least 0.9, where 1 is the maximum)
# Chain of human Peroxisome Proliferator-activated Receptor alpha (PPARa), PPARA (gene 5465) (Q07869 whole entry, looked up, the tested form may be a part): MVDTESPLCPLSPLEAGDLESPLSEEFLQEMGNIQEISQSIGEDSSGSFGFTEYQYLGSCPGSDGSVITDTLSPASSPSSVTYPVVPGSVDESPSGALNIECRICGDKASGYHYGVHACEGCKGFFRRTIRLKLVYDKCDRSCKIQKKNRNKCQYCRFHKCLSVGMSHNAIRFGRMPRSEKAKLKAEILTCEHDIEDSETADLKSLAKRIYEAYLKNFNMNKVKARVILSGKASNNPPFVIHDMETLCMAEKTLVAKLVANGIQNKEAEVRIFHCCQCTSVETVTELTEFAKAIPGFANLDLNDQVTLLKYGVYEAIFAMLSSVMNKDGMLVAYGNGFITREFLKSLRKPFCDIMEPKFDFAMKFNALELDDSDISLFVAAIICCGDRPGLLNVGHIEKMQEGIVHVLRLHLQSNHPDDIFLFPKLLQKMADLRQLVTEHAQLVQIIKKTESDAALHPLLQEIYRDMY
# Procedure, shortened: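 HepG2 cells transiently transfected with multiplexed GAL4-UAS reporters driven by exogenous chimeric NR-Gal4 proteins; reporter mRNA measured after 24 h dosing. Read-out by RT-PCR, 6-FAM labelling, HpaI digestion and capillary electrophoresis; gain of signal versus DMSO.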
# [4] = target: human Peroxisome Proliferator-activated Receptor delta (PPARd), PPARD (gene 5467) (UniProt Q03181); assay: ATG_PPARd_TRANS: Attagene TRANS-FACTORIAL HepG2 Assay for human Peroxisome Proliferator-activated Receptor delta (PPARd) (AID 2283002; active = hit-call score of the fitted dose curve at least 0.9, where 1 is the maximum)
# Chain of human Peroxisome Proliferator-activated Receptor delta (PPARd), PPARD (gene 5467) (Q03181 whole entry, looked up, the tested form may be a part): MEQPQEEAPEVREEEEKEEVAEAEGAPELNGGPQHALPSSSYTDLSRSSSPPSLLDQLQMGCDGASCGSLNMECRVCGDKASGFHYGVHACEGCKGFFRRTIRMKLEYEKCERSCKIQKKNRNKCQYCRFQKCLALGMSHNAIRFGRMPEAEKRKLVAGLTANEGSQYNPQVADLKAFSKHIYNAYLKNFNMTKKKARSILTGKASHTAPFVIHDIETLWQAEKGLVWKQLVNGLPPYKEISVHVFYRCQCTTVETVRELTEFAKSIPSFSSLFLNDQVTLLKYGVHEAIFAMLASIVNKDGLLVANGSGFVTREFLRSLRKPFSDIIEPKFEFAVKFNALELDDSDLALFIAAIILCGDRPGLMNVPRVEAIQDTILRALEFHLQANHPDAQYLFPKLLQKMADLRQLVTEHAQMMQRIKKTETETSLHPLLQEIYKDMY
# Procedure, shortened: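 HepG2 cells transiently transfected with GAL4-UAS multiplexed reporter units driven by exogenous chimeric NR-GAL4 proteins; 24 h compound exposure. Reporter mRNA measured by RT-PCR, 6-FAM primer extension, HpaI digestion and capillary electrophoresis; gain of signal fitted relative to DMSO.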
# [5] = read-out: Intercellular Adhesion Molecule 1 (ICAM1), ICAM1 (gene 3383); assay: BSK_3C_ICAM1: BioMAP Diversity Plus: 3C Assay for Intercellular Adhesion Molecule 1 (ICAM1) Biomarker Activity (AID 2283003); conditions: primary human endothelial cells (HUVEC); actives raise or lower the signal
# Procedure, shortened: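 HUVEC primary cells stimulated under 3C conditions; ICAM1 measured by ELISA 24 h after compound dosing. Curves fitted bidirectionally against the DMSO baseline. Overt cytotoxicity checked by SRB staining of parallel cultures.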
# [6] = BSK_3C_Proliferation: Cell Proliferation Assessment in the BioMAP Diversity Plus: 3C Assay (AID 2283006); conditions: primary human endothelial cells (HUVEC);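 as to AC50: potency may reflect either rise or fall in cell number versus DMSO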
# Procedure, shortened: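 Subconfluent HUVEC (3C system) cultured with chemical; relative cell number read at 48 h by sulforhodamine B total-protein staining (0.1% SRB after 10% TCA fixation, 560 nm). Bidirectional fit relative to DMSO.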
# [7] = target: Peroxisome proliferator-activated receptor gamma (Homo sapiens) (UniProt P37231); assay: ATG_PPARg_TRANS: Attagene TRANS-FACTORIAL HepG2 Assay for human Peroxisome Proliferator-activated Receptor-gamma (PPARg) (AID 2283007; active = hit-call score of the fitted dose curve at least 0.9, where 1 is the maximum)
# Chain of Peroxisome proliferator-activated receptor gamma (Homo sapiens) (P37231 whole entry, looked up, the tested form may be a part): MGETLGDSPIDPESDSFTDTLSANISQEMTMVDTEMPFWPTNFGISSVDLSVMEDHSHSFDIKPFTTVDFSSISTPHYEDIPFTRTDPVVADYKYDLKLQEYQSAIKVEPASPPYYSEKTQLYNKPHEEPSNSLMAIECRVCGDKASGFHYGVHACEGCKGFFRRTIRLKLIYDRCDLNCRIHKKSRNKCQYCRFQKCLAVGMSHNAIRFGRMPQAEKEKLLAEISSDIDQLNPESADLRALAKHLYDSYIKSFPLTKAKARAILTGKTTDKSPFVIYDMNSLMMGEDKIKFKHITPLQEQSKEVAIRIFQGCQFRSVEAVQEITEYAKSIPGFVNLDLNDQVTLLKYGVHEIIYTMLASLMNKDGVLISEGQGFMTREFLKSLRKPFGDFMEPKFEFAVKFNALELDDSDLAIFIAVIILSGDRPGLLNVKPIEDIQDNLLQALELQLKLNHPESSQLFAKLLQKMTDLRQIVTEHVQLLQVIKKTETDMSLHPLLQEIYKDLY
# Procedure, shortened: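 Transient transfection of HepG2 with GAL4-UAS-driven reporter units; chemical dosing 24 h; total RNA → oligo(dT) RT → PCR with reporter primers → 6-FAM primer extension → HpaI digest 2 h 37 C → capillary electrophoresis. Positive direction vs DMSO.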
# [8] = target: Nuclear receptor subfamily 1 group I member 2 (Homo sapiens) (UniProt O75469); assay: ATG_PXR_TRANS: Attagene TRANS-FACTORIAL HepG2 Assay for human Pregnane X Receptor (PXR) (AID 2283008; active = hit-call score of the fitted dose curve at least 0.9, where 1 is the maximum)
# Chain of Nuclear receptor subfamily 1 group I member 2 (Homo sapiens) (O75469 whole entry, looked up, the tested form may be a part): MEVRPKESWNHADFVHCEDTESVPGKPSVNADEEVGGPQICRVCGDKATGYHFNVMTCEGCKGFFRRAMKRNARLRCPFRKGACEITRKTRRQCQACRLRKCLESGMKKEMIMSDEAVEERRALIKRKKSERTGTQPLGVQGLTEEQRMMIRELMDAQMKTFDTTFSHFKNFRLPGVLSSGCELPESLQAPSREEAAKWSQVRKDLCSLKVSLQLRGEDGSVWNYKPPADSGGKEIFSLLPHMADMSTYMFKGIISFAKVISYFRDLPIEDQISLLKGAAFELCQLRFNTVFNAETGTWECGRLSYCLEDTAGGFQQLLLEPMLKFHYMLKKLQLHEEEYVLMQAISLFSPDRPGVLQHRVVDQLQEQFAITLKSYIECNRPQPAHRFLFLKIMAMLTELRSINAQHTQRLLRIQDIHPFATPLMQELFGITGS
# Procedure, shortened: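 Fluorescence intensity of FAM-labelled, HpaI-digested reporter amplicons, separated by capillary electrophoresis, quantifies induction. HepG2 cells with PXR-Gal4 trans-reporter system were exposed 24 h; DMSO defines baseline.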
# [9] = target: human RAR-related Orphan Receptor gamma (RORg), RORC (gene 6097) (UniProt P51449); assay: ATG_RORg_TRANS: Attagene TRANS-FACTORIAL HepG2 Assay for human RAR-related Orphan Receptor gamma (RORg) (AID 2283011; active = hit-call score of the fitted dose curve at least 0.9, where 1 is the maximum)
# Procedure, shortened: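 First, HepG2 liver cells were transfected with GAL4-UAS-driven reporter constructs and the RORg-Gal4 fusion. Next, they were treated with chemical for 24 h. Finally, reporter mRNA was quantified by RT-PCR and capillary electrophoresis, with upward activity fitted against DMSO.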
# [10] = read-out: E-selectin (Homo sapiens) (UniProt P16581); assay: BSK_3C_Eselectin: BioMAP Diversity Plus: 3C Assay for Eselectin Biomarker Activity (AID 2283015); conditions: primary human endothelial cells (HUVEC); actives raise or lower the signal;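 as to outcome: cell surface E-selectin protein quantified by ELISA 24 h after dosing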
# Procedure, shortened: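 ELISA read-out of E-selectin on endothelial monolayers after 24 h chemical treatment. Human umbilical vein primary cells served as the system, with DMSO defining baseline activity for bidirectional fitting.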
# [11] = read-out: Interleukin-1 alpha (IL1a), IL1A (gene 3552); assay: BSK_BE3C_IL1a: BioMAP Diversity Plus: BE3C Assay for Interleukin-1 alpha (IL1a) Biomarker Activity (AID 2283016); conditions: primary human bronchial epithelial cells; actives raise or lower the signal
# Procedure, shortened: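 Human primary bronchial epithelial cells, 24 h chemical exposure; IL-1a quantified by ELISA, fitted bidirectionally against DMSO. Cytotoxicity assessed in parallel by SRB total-protein staining at the time of measurement.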
# [12] = read-out: Monocyte Chemoattractant Protein-1 (MCP1), CCL2 (gene 6347); assay: BSK_3C_MCP1: BioMAP Diversity Plus: 3C Assay for Monocyte Chemoattractant Protein-1 (MCP1) Biomarker Activity (AID 2283017); conditions: primary human endothelial cells (HUVEC); actives raise or lower the signal
# Procedure, shortened: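 ELISA read-out of MCP-1 from human umbilical vein endothelial cell cultures harvested 24 h post-dosing. Gain or loss of signal was fitted relative to DMSO.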
# [13] = read-out: Monocyte Chemoattractant Protein-1 (MCP1), CCL2 (gene 6347); assay: BSK_4H_MCP1: BioMAP Diversity Plus: 4H Assay for Monocyte Chemoattractant Protein-1 (MCP1) Biomarker Activity (AID 2283018); conditions: primary human endothelial cells (HUVEC); actives raise or lower the signal
# Procedure, shortened: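 Human umbilical vein endothelial cells (4H system) exposed to chemicals for 24 h in 96-well format. MCP-1 measured by ELISA; bidirectional fitting against DMSO, with SRB total-protein staining in parallel cultures for cytotoxicity.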
# [14] = read-out: Human Leukocyte Antigen - DR isotype (HLADR), HLA-DRA (gene 3122); assay: BSK_3C_HLADR: BioMAP Diversity Plus: 3C Assay for Human Leukocyte Antigen - DR isotype (HLADR) Biomarker Activity (AID 2283019); conditions: primary human endothelial cells (HUVEC); actives raise or lower the signal;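 as to outcome: ELISA of cell-surface HLA-DR on HUVEC 24 h after dosing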
# Procedure, shortened: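 ELISA readout of surface HLA-DR on human umbilical vein endothelium, taken 24 h after chemical treatment. Gain- and loss-of-signal were both fitted relative to DMSO.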
# [15] = target: human Retinoic Acid Receptor gamma (RARg), RARG (gene 5916) (UniProt P13631); assay: ATG_RARg_TRANS: Attagene TRANS-FACTORIAL HepG2 Assay for human Retinoic Acid Receptor gamma (RARg) (AID 2283009; active = hit-call score of the fitted dose curve at least 0.9, where 1 is the maximum)
# Chain of human Retinoic Acid Receptor gamma (RARg), RARG (gene 5916) (P13631 whole entry, looked up, the tested form may be a part): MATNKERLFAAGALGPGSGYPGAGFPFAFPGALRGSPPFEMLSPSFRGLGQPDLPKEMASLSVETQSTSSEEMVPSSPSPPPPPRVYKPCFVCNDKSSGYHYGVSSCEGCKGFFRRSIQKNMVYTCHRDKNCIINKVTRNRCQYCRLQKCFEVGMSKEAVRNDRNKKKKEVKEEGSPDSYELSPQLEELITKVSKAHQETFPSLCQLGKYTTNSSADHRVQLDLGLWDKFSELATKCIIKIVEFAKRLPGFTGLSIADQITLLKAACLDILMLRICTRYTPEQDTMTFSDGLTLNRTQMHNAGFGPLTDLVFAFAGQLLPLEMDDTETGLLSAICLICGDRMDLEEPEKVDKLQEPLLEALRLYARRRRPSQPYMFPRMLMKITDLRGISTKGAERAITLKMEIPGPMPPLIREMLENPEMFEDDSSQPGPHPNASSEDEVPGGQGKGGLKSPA
# Procedure, shortened: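 HepG2 transiently transfected with GAL4-UAS reporter units and chimeric NR-Gal4 constructs; 24 h compound exposure. Reporter mRNA quantified by RT-PCR, FAM labeling, HpaI digestion and capillary electrophoresis; gain-of-signal versus DMSO.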
# [16] = target: Retinoic acid receptor RXR-alpha (Homo sapiens) (UniProt P19793); assay: ATG_RXRa_TRANS: Attagene TRANS-FACTORIAL HepG2 Assay for human Retinoid X Receptor alpha (RXRa) (AID 2283012; active = hit-call score of the fitted dose curve at least 0.9, where 1 is the maximum)
# Chain of Retinoic acid receptor RXR-alpha (Homo sapiens) (P19793 whole entry, looked up, the tested form may be a part): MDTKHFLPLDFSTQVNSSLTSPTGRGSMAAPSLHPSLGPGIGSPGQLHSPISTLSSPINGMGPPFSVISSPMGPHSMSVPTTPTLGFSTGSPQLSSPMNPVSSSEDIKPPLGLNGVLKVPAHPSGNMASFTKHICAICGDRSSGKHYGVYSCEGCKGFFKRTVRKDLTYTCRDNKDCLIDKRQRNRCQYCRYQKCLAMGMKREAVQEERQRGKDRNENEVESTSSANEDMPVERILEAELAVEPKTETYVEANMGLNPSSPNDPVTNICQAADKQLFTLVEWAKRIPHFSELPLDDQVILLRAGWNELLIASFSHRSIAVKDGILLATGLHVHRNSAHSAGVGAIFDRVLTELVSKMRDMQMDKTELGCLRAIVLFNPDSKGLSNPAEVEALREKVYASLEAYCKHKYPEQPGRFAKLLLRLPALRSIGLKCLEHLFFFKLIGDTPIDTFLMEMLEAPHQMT
# Procedure, shortened: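 HepG2 cells transiently transfected with GAL4-UAS reporter units and chimeric RXRa-Gal4 protein, treated 24 h. Reporter mRNA measured by RT-PCR, fluorescent labelling, HpaI digestion and capillary electrophoresis. Induction fitted against DMSO.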
# [17] = target: human Thyroid Receptor alpha (THRa1), THRA (gene 7067) (UniProt P10827); assay: ATG_THRa1_TRANS: Attagene TRANS-FACTORIAL HepG2 Assay for human Thyroid Receptor alpha (THRa1) (AID 2283014; active = hit-call score of the fitted dose curve at least 0.9, where 1 is the maximum)
# Chain of human Thyroid Receptor alpha (THRa1), THRA (gene 7067) (P10827 whole entry, looked up, the tested form may be a part): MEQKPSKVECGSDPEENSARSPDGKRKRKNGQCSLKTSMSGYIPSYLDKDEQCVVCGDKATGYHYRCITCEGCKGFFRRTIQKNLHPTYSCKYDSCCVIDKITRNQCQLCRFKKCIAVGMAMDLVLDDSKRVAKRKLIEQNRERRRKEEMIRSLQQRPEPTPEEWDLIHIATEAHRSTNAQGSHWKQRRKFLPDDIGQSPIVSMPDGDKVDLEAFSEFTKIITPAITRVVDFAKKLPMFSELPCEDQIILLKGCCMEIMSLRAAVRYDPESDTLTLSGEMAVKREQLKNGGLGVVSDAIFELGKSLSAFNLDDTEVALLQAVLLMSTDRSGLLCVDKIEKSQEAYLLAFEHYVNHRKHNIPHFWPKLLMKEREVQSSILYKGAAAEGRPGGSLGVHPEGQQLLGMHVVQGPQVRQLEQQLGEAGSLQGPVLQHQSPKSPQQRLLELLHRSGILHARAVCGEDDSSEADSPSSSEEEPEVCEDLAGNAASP
# Procedure, shortened: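 Reporter transcript induction, read by capillary electrophoresis of 6-FAM-labelled RT-PCR products, reflects activity of a transfected THRa1-Gal4 fusion in HepG2 liver cells. Cells were dosed for 24 h; activity was fitted in the positive direction against DMSO.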
# [18] = target: human Retinoic Acid Receptor beta (RARb), RARB (gene 5915) (UniProt P10826); assay: ATG_RARb_TRANS: Attagene TRANS-FACTORIAL HepG2 Assay for human Retinoic Acid Receptor beta (AID 2283004; active = hit-call score of the fitted dose curve at least 0.9, where 1 is the maximum)
# Chain of human Retinoic Acid Receptor beta (RARb), RARB (gene 5915) (P10826 whole entry, looked up): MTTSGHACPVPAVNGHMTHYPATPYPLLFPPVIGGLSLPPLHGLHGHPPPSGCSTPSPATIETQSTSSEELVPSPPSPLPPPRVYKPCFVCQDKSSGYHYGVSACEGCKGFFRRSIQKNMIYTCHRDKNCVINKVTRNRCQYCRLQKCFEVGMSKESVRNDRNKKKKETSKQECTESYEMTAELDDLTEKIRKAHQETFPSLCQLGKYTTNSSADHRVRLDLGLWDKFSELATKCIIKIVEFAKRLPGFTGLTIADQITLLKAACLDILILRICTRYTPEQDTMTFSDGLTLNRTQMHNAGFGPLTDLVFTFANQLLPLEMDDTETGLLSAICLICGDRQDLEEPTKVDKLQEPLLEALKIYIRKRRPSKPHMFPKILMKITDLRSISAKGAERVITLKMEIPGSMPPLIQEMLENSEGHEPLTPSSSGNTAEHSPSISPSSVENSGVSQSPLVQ
# Procedure, shortened: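 Transient transfection of HepG2 with multiple reporter units → chemical dosing, 24 h → total RNA isolation → RT with oligo(dT) → reporter-specific PCR, 6-FAM primer extension, HpaI digest → capillary electrophoresis. Positive direction vs DMSO control.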
# [19] = target: Retinoic acid receptor alpha (Homo sapiens) (UniProt P10276); assay: ATG_RARa_TRANS: Attagene TRANS-FACTORIAL HepG2 Assay for human Retinoic Acid Receptor alpha (RARa) (AID 2283005; active = hit-call score of the fitted dose curve at least 0.9, where 1 is the maximum)
# Chain of Retinoic acid receptor alpha (Homo sapiens) (P10276 whole entry, looked up, the tested form may be a part): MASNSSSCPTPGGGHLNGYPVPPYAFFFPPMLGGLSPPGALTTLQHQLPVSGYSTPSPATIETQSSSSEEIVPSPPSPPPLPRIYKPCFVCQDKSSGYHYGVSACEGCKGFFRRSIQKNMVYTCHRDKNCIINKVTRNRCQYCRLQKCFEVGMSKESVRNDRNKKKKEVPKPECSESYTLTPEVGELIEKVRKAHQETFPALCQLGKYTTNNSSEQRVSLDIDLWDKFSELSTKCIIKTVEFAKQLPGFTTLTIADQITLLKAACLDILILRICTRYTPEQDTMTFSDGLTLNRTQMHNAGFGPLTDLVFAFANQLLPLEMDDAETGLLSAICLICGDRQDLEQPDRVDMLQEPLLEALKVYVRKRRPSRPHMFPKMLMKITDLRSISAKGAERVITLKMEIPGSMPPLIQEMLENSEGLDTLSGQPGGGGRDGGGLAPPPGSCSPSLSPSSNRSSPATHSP
# Procedure, shortened: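 HepG2 transiently transfected with multiplex GAL4-UAS reporter units including a human RARa–GAL4 chimera; 24 h compound exposure. Reporter mRNA quantified by RT-PCR, 6-FAM labeling and capillary electrophoresis; gain of signal versus DMSO.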
# [20] = target: human Retinoid X Receptor beta (RXRb), RXRB (gene 6257) (UniProt P28702); assay: ATG_RXRb_TRANS: Attagene TRANS-FACTORIAL HepG2 Assay for human Retinoid X Receptor beta (RXRb) (AID 2283013; active = hit-call score of the fitted dose curve at least 0.9, where 1 is the maximum)
# Procedure, shortened: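 HepG2 cells were transiently transfected with multiplexed GAL4-UAS reporters and a chimeric RXRb-Gal4 construct, then exposed for 24 h. Reporter mRNA was quantified by RT-PCR, FAM labeling, HpaI digestion and capillary electrophoresis; gain of signal was scored against DMSO.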
# Chain of E-selectin (Homo sapiens) (P16581 whole entry, looked up): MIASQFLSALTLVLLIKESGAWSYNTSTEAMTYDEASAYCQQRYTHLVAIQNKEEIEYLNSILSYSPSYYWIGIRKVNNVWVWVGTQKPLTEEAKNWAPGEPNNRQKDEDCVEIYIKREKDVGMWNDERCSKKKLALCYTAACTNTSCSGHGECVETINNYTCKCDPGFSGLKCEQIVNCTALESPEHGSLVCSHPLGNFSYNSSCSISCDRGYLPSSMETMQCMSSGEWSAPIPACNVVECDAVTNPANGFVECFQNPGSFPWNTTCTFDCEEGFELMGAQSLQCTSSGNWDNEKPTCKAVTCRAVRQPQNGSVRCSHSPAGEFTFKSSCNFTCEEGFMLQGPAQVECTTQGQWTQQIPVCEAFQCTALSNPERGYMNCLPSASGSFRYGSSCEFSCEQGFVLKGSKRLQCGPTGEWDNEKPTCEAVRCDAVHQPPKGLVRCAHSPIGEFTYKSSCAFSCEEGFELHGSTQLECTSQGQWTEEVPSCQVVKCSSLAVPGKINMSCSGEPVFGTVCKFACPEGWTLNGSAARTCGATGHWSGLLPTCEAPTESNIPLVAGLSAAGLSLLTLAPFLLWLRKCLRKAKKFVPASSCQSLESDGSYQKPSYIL
smiles,measurement,setting,value
O=P1(N(CCCl)CCCl)NCCCO1 (stereo unspecified),outcome,[1],inactive
same,outcome,[2],inactive
same,outcome,[3],inactive
same,outcome,[4],inactive
same,outcome,[5],inactive
same,outcome,[6],inactive
same,outcome,[7],inactive
same,outcome,[8],inactive
same,outcome,[9],inactive
same,outcome,[10],inactive
same,outcome,[11],inactive
same,outcome,[12],inactive
same,outcome,[13],inactive
same,outcome,[14],inactive
C=CC(=O)OCC(F)(F)C(F)F,AC50,[1],35.5 µM (active) and 37 µM (active)
same,AC50,[2],30 µM (active) and 21 µM (active)
same,outcome,[3],inactive
same,outcome,[5],inactive
same,AC50,[6],30 µM (active) and 36 µM (active)
same,AC50,[7],3.8 µM (active)
same,outcome,[8],inactive
same,outcome,[15],inactive
same,outcome,[16],inactive
same,outcome,[17],inactive
same,AC50,[10],18.4 µM (active) and 20.4 µM (active)
same,outcome,[11],inactive
same,outcome,[12],inactive
same,AC50,[14],41.1 µM (active) and 43.6 µM (active)
CCCN(CCC)c1c([N+](=O)[O-])cc(C(C)C)cc1[N+](=O)[O-],AC50,[1],25.8 µM (active)
same,AC50,[2],32.1 µM (active)
same,outcome,[3],inactive
same,outcome,[4],inactive
same,outcome,[5],inactive
same,outcome,[18],inactive
same,outcome,[19],inactive
same,AC50,[6],20 µM (active)
same,outcome,[7],inactive
same,AC50,[8],1.49 µM (active)
same,outcome,[15],inactive
same,outcome,[16],inactive
same,AC50,[20],17.9 µM (active)
same,outcome,[17],inactive
same,outcome,[10],inactive
same,outcome,[11],inactive
same,AC50,[12],32 µM (active)
same,AC50,[13],20 µM (active)
same,AC50,[14],28.5 µM (active)
CC(O)C(F)(F)C(F)(F)F (stereo unspecified),outcome,[1],inactive
same,outcome,[2],inactive
same,outcome,[3],inactive
same,outcome,[5],inactive
same,outcome,[18],inactive
same,outcome,[19],inactive
same,outcome,[6],inactive
same,outcome,[7],inactive
same,outcome,[8],inactive
same,outcome,[16],inactive
same,outcome,[20],inactive
same,outcome,[10],inactive
same,outcome,[11],inactive
same,outcome,[12],inactive
same,outcome,[14],inactive
CCCCCCCc1ccc(O)cc1,AC50,[1],35.1 µM (active)
same,AC50,[2],31.5 µM (active)
same,outcome,[3],inactive
same,outcome,[4],inactive
same,AC50,[5],37.3 µM (active)
same,outcome,[18],inactive
same,outcome,[19],inactive
same,AC50,[6],14.3 µM (active)
same,AC50,[7],24.3 µM (active)
same,outcome,[7],inactive
same,AC50,[8],11.1 µM (active)
same,outcome,[8],inactive
same,outcome,[15],inactive
same,outcome,[9],inactive
same,outcome,[16],inactive
same,AC50,[20],11.1 µM (active) and 48.7 µM (active)
same,outcome,[20],inactive
same,outcome,[17],inactive
same,AC50,[10],35.2 µM (active)
same,AC50,[11],35.7 µM (active)
same,AC50,[12],37.6 µM (active)
same,AC50,[13],29.1 µM (active)
same,AC50,[14],25.3 µM (active)
O=C(O)C(F)(F)OC(F)(F)C(F)(F)OC(F)(F)C(=O)O,outcome,[1],inactive
same,outcome,[2],inactive
same,outcome,[3],inactive
same,outcome,[4],inactive
same,outcome,[5],inactive
same,outcome,[6],inactive
same,outcome,[8],inactive
same,outcome,[20],inactive
same,outcome,[10],inactive
same,outcome,[11],inactive
same,outcome,[12],inactive
same,outcome,[13],inactive
same,outcome,[14],inactive
NC(=O)C(F)(F)C(F)(F)F,outcome,[1],inactive
same,outcome,[2],inactive
same,outcome,[3],inactive
same,outcome,[4],inactive
same,outcome,[5],inactive
same,outcome,[18],inactive
same,outcome,[19],inactive
same,outcome,[6],inactive
same,outcome,[7],inactive
same,outcome,[8],inactive
same,outcome,[9],inactive
same,outcome,[16],inactive
same,outcome,[17],inactive
same,outcome,[10],inactive
same,outcome,[11],inactive
same,outcome,[12],inactive
same,outcome,[13],inactive
same,outcome,[14],inactive
